Records with an inconclusive call do not appear. Entries that show only a call come without a potency. The source made the active and inactive calls. The call rests on the fitted dose curve; in most records, active means well fitted inhibition curve with a large enough effect in the signal ratio in the repeat runs (not every such curve was filed as active); inconclusive means weak or mixed curves, or effect the other way; inactive means no such curve, though single readings can be large or run the other way; the % refers to the signal ratio.
The compounds below were run against Estrogen receptor beta (Homo sapiens) (UniProt Q92731) (assay: qHTS assay to identify small molecule antagonists of the estrogen receptor beta (ER-beta) signaling pathway (AID 1259378)). Details: ER-beta-UAS-bla HEK293T, beta-lactamase FRET ratio, 16 h; series mostly up to 92.4 µM.
Excerpt: National Center for Advancing Translational Sciences [NCATS]
NIH Chemical Genomics Center [NCGC]
U.S. Environmental Protection Agency [EPA]
National Institutes of Environmental Health Sciences [NIEHS]
National Toxicology Program [NTP]
U.S. Food and Drug Administration [FDA]
Estrogen receptor (ER), a nuclear hormone receptor, plays an important role in development, metabolic homeostasis and reproduction. Two subtypes of ER, ER-alpha and ER-beta, have similar expression patterns with some uniqueness in both types. Endocrine disrupting chemicals (EDCs) and their interactions with steroid hormone receptors like ER causes disruption of normal endocrine function. To identify the compounds that inhibit ER signaling, an ER-beta-UAS-bla GripTite cell line (Life Technologies, Madison, WI, USA) containing a beta-lactamase reporter gene under the control of an UAS response element was used to screen Tox21 10K compound library.
Tox21 Assay Protocol Summary:
ER-beta-UAS-bla HEK293T cells were dispensed at 2,000 cells/4 uL of assay medium containing 2% charcoal stripped FBS per well into black wall/clear-bottom 1536-well plates using a Multidrop Combi (ThermoFisher Scientific, Waltham, MA) dispenser. After the assay plates were incubated at a 37C and 5% CO2 for 6 hr, 23 nL of compounds dissolved in DMSO, positive controls or DMSO only was transferred to the assay plate by a Pintool station (Kalypsys, San Diego, CA), followed by addition of 1 uL (1nM as final concentration) of 17-beta-estradiol (E2) in assay medium using a BioRAPTR FRD (Flying Reagent Dispenser, Aurora Discovery, San Diego, CA). The plates were incubated at 37C and 5% CO2 for 16 hr. Then 1 uL of LiveBLAzerTM B/G FRET substrate was added using a Flying Reagent Dispenser, the plates were incubated at room temperature for 2 hours, and fluorescence intensity was measured by an Envision plate reader (PerkinElmer, Shelton, CT).
Potency means the concentration at half of the fitted maximal effect.

Sequence of Estrogen receptor beta (Homo sapiens) (Q92731 whole entry, looked up): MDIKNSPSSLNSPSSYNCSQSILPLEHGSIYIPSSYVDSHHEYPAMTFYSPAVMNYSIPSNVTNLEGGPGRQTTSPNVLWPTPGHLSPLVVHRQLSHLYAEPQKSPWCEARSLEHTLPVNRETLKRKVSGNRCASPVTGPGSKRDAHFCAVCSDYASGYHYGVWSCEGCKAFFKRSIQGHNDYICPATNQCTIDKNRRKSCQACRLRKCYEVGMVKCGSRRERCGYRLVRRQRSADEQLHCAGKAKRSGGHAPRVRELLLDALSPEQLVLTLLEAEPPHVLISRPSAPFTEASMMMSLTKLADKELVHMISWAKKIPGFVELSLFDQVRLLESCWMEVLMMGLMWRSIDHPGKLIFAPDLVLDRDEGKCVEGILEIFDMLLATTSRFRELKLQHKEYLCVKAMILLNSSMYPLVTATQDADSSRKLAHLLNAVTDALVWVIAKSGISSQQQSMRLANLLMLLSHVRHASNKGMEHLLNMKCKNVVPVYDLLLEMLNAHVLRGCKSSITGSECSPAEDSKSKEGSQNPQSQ

Row | Structure (SMILES) | Potency
1 | O=C(O)C(O)[C@H](O)[C@@H](O)[C@H](O)[C@H](O)CO (stereo not given in full) | inactive
2 | COCc1ccc(COC)cc1 | inactive
3 | CC(C)(O)C(=O)c1ccc(OCCO)cc1 | inactive
4 | CC1=CCC2C(C1)C2(C)C (stereo not given) | inactive
5 | CCCCCCOC(=O)c1ccccc1O | inactive
6 | CCCCc1ccc2cccc(S(=O)(=O)O)c2c1 | inactive
7 | CCC(C)(C)C1CCC(OC)CC1 (stereo not given) | inactive
8 | NS(=O)(=O)c1cc2c(cc1C(F)(F)F)NC(Cc1ccccc1)NS2(=O)=O (stereo not given) | inactive
9 | O=C(O)/C=C/c1ccc(/C=C/C(=O)O)cc1 | inactive
10 | C#CC(O)C(CC)CCCC (stereo not given) | inactive
11 | CSc1ccc(C=O)cc1 | inactive
12 | CNC(=O)c1c(I)c(NC(=O)CCCCC(=O)Nc2c(I)c(C(=O)O)c(I)c(C(=O)NC)c2I)c(I)c(C(=O)O)c1I | inactive
13 | COc1ccc(COC=O)cc1 | inactive
14 | CN1[C@@H]2CC[C@H]1CC(NC(=O)n1c(=O)[nH]c3ccccc31)C2 (stereo not given in full) | inactive
15 | COc1nc(C)nc(N)n1 | inactive
16 | CC(CCO)CCCC(C)(C)O (stereo not given) | inactive
17 | Oc1ccc2c(c1)OC[C@@H](N1CCC(O)(c3ccc(F)cc3)CC1)[C@H]2O | inactive
18 | COC[C@H](c1ccc(C(F)(F)F)cc1)N1CCN(C2(C)CCN(C(=O)c3c(C)ncnc3C)CC2)C[C@H]1C | inactive
19 | CC(C)COC(=O)C(C)C | inactive
20 | C1=C\CC/C=C\CC/C=C\CC/1 | inactive

Row | Structure (SMILES) | Potency
21 | c1ccc(SCCSc2ccccc2)cc1 | inactive
22 | CN(C)N=Nc1ccccc1 | inactive
23 | COc1ccc2cc(C=O)ccc2c1 | inactive
24 | Cc1nccn1CC1CCc2c(c3ccccc3n2C)C1=O (stereo not given) | inactive
25 | CC(C)(C)OC(=O)N1C[C@@H](F)C[C@H]1C(=O)O | inactive
26 | Oc1cc(O)c2c(c1)O[C@H](c1ccc(O)c(O)c1)[C@H](O)C2 | inactive
27 | CCN1CCCC(OC(=O)C(c2ccccc2)c2ccccc2)C1 (stereo not given) | inactive
28 | Cc1ccccc1Br | inactive
29 | CCO[Si](C)(OCC)OCC | inactive
30 | O=C(O)C1CCC1 | inactive
31 | CC(C)(C)C(=O)/C=C/c1ccc(Cl)cc1 | inactive
32 | CCCCCCCCC=O | inactive
33 | OC/C=C/c1ccccc1 | inactive
34 | C[C@H]1O[C@@H](n2cc(F)c(=O)[nH]c2=O)[C@H](O)[C@@H]1O | inactive
35 | COCCOC(=O)CC#N | inactive
36 | NS(=O)(=O)c1cc(C2(O)NC(=O)c3ccccc32)ccc1Cl (stereo not given) | inactive
37 | CCN(CC)S(=O)(=O)c1ccc(C(=O)O)cc1 | inactive
38 | Cc1ccccc1C(=O)O | inactive
39 | CCCCCCC(=O)OCC | inactive
40 | c1cc(CN2CCCCC2)cc(OCCCNc2nc3ccccc3s2)c1 | 23.7 µM (active)

Reference: PubChem BioAssay (Tox21)
